Shown are actives, neighbours in structure and some others; about 9.3% of the full set was active somewhere.
ELG1 repair inh = qHTS screen for small molecules that inhibit ELG1-dependent DNA repair in human embryonic kidney (HEK293T) cells expressing luciferase-tagged ELG1; Potency, µM (doses to about 46.1 µM), for inactives: top-dose activity change, negative = inhibition, hits mostly inhibitors; HEK293T ELG1-luciferase reporter, luminescence, 16 h; DNA damage induced by 5-fluorouridine; actives 2.3% (n = 330,000); further: on the % scale 0 is the no-effect control and ±100 the full control effect; nearly all actives have a fitted effect of over 55% in size
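Step one: seed 2,000 cells per well. Step two: pin-transfer compound or DMSO alongside 5-fluorouridine. Step three: incubate 16 hr, 37 °C, 5% CO2. Step four: add ONE-Glo, wait 30 min, read luminescence.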
ELG1 genotoxic = qHTS screen for small molecules that induce genotoxicity in human embryonic kidney (HEK293T) cells expressing luciferase-tagged ELG1. AID 504466, 2011. Potency, µM (titrated, usually from 46 µM), inactives show at the highest dose activity change, positive = activation, actives largely listed as activators. HEK293T ELG1-luciferase reporter, luminescence, 16 h. actives 1.3% (n = 330,000); further: % of control where 0% means no effect; nearly all actives have a fitted effect of over 60% in size
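ELG1-luciferase HEK293T cells, 2,000/well; compound pinned in; 16 hr, 37 °C, 5% CO2; ONE-Glo, 30 min RT; luminescence on CCD imager.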
SMN2 splice up = qHTS Assay for Enhancers of SMN2 Splice Variant Expression; HEK293 SMN2-luciferase splicing reporter, luminescence, 30-36 h; AID 1458, 2008; Potency, µM (top dose mostly 46.1 µM), for inactives: top-dose activity change, positive = activation, hits mostly activators; actives 2.8% (n = 210,000); further: % of control where 0% means no effect; nearly all actives have a fitted effect of over 55% in size
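HEK293 cells carry an SMN2 […]–luciferase reporter in which exon 7 inclusion puts luciferase in frame. Cells were plated 10-12 h before compound addition, then incubated 30-36 h at 37C. ONE-Glo luminescence was read; sodium butyrate at 4.5 mM final served as control.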
FLuc modulator = qHTS profiling assay for firefly luciferase inhibitor/activator using purifed enzyme and Km concentrations of substrates (counterscreen for miR-21 project); Luciferin 4-monooxygenase (Photinus pyralis), P08659; purified FLuc, Km substrates, luminescence inhibition; Potency, µM (top dose mostly 57.5 µM), for inactives: at the highest dose activity change, negative = inhibition, actives largely listed as inhibitors; actives 6.9% (n = 360,000); AID 588342, 2011;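 further: plate controls were vehicle for no effect and reference inhibitor for full effect; nearly all actives have a fitted effect of over 55% in size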
Target sequence (P08659 whole entry, looked up): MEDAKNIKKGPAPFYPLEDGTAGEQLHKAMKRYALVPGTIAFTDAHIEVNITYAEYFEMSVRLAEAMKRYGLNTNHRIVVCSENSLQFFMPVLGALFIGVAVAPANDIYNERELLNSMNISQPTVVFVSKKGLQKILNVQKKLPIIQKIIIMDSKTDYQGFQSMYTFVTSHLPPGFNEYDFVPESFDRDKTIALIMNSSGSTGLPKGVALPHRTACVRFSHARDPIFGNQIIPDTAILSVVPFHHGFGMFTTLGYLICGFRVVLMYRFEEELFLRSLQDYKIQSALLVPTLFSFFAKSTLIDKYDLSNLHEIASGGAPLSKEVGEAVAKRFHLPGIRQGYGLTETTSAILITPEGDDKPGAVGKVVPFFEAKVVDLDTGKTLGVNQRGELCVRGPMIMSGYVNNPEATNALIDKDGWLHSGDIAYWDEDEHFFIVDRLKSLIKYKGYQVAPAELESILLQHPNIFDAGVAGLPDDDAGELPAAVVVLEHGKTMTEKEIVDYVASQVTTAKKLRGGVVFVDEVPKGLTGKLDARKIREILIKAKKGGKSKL
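Biochemical qHTS of compounds, final roughly 60 µM downward over six points, against 10 nM purified firefly luciferase using Km concentrations of substrates (10 uM D-luciferin, 10 uM ATP) in Tris acetate pH 7.5 buffer; luminescence output.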
Rab9 promoter act = qHTS Assay for Rab9 Promoter Activators; Huh7 Rab9 promoter-luciferase reporter, luminescence, 24 h; Potency, µM (doses to about 9.22 µM), inactives show at the highest dose activation, negative = inhibition, hits mostly activators; actives 2.8% (n = 320,000); further: % of control where 0% means no effect; nearly all actives have a fitted effect of over 60% in size
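Huh7 reporter line, Rab9 promoter upstream of luciferase. Compound exposure 24 h at 37 °C in reduced-serum medium with 10% FBS. Read-out: luminescence.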
NPC1 promoter act = qHTS Assay for NPC1 Promoter Activators; Huh7 NPC1 promoter luciferase reporter, 24 h; Potency, µM (top dose mostly 9.22 µM), without a hit: at the highest dose activation, most hits filed as activators; actives 2.4% (n = 320,000); AID 485313, 2010; further: % of control where 0% means no effect; nearly all actives have a fitted effect of over 60% in size
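Compounds in DMSO were transferred onto Huh7 NPC1-luciferase reporter cells pre-incubated 2 h; after 24 h at 37 °C, Amplite reagent was dispensed and luminescence recorded 10 min later.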
* marks the source's active call; other numbers are inactive results; ? = inconclusive; . = no result shown; [ ] = dose if it differs, or a comment. The call rests on the fitted dose curve; in most records, active means well fitted curve in the direction sought with a large enough effect; inconclusive means small, poorly fitted or top-dose-only effect, or another doubt; inactive means no such curve, though single readings can be large; an effect the other way counts as inactive or inconclusive. Potency means the concentration at half of the fitted maximal effect.

SMILES	ELG1 repair inh	ELG1 genotoxic	SMN2 splice up	FLuc modulator	Rab9 promoter act	NPC1 promoter act
N/C(=N\O)c1ccc(NC(=O)c2ccc(Br)o2)cc1	?	23.1µM*	18.5%	16.9µM*	?	?
CC(=O)Nc1ccc(S(=O)(=O)NCCSCc2cccc(Cl)c2)cc1	-24.2%	-3.2%	-21.5%	-0.4%	-5.0%	-6.2%
CC(NS(=O)(=O)c1ccc(OCC(=O)N2CCOCC2)c(Cl)c1)c1ccccc1 (stereo unspecified)	14.6µM*	2.1%	-32.2%	7.0%	2.0%	-0.2%
O=C(Nc1cccc(F)c1)[C@@H](c1ccccc1)N1Cc2ccccc2C1=O	.	.	-0.1%	-2.1%	.	.
COC(=O)c1cc2sc(C)cc2n1CC(=O)Nc1ccc(C)cc1Cl	.	.	0.2%	0.8%	.	.
CN(Cc1ccccc1)S(=O)(=O)c1ccc(NC(=S)NC(=O)C2CCCC2)cc1	16.4µM*	-16.7%	-2.2%	2.1%	-12.4%	-26.3%
Cc1cc(NC(=O)CSc2nnc(-c3ccccc3F)n2C)no1	12.9%	-0.5%	.	0.1%	-1.7%	-2.1%
C=CCn1c(SCC(=O)Nc2ccc(NC(=O)c3ccco3)c(OC)c2)nnc1-c1ccncc1	-8.2%	5.0%	-1.5%	-2.6%	2.4%	1.0%
COc1cnc(-c2ccccn2)nc1Sc1ccc(C)cc1	23.1µM*	-14.5%	-104.1%	-6.8%	0.1%	-27.2%
N/C(=N\c1nc2ccccc2o1)NC(=O)c1ccccc1F	?	?	?	8.49µM*	2.51µM*	1.58µM*
Cc1cccc(Nc2nc(-c3c(C)nc4ccccn34)cs2)c1	?	-15.1%	-38.1%	?	-20.5%	-23.7%
Cc1ccc(S(=O)(=O)N2CCC(NC(=O)c3ccccc3)CC2)cc1	?	3.9%	.	-1.8%	-7.4%	2.7%
CNC(=O)COc1ccccc1C(=O)Nc1ccc2c(c1)oc1ccccc12	?	1.2%	-11.7%	3.79µM*	-38.1%	-18.2%
COc1ccc(S(=O)(=O)N2CCCCC2)cc1NC(=O)CSc1ncnc2ccccc12	?	-6.1%	-45.1%	8.49µM*	-46.7%	-9.8%
Cc1c(CC(=O)N2CCN(C(=O)C3COc4ccccc4O3)CC2)c(=O)oc2cc(O)cc(O)c12 (stereo unspecified)	?	0.9%[9.26 µM]	.	4.6%	-1.4%	-8.1%
Cc1cc(C(=O)COC(=O)c2ccc(NC(=O)CC#N)cc2)c(C)n1-c1ccc(OC(F)F)cc1	?	-3.6%	.	.	.	.
Cc1nc(C)c(-c2csc(Nc3ccc(C(=O)O)c(O)c3)n2)s1	-0.3%	-4.0%	.	12µM*	4.0%	-1.9%
CC(NS(=O)(=O)c1ccc(OCC(=O)N2CCOCC2)cc1)c1ccccc1 (stereo unspecified)	0.8%	-0.5%	-11.5%	2.6%	-3.7%	-0.4%
Cc1ccc(N2C(=O)N3[C@H](c4ccc(F)cc4)[C@@H]4C(=O)N(C5CCCCC5)C(=O)[C@@H]4[C@]3(Cc3ccccc3)C2=O)cc1	0.7%	1.9%	.	1.7%	-1.3%	-4.5%
O=C(NCc1csc(-c2cccs2)n1)c1ccccc1	?	11.8%	.	?	23.4%	?
O=C(Nc1cccc(-c2ccc(N3CCCCC3)nn2)c1)C(F)(F)F	?	?	.	1.35µM*	0.794µM*	0.282µM*
COc1ccc(/C=C/C(=O)Nc2ccccc2C(F)(F)F)cc1	?	9.6%	?	?	?	?
COc1cccc(NC(=O)CSc2nnc(NC(=O)NC3CCCCC3)s2)c1	.	.	.	1.51µM*	.	.
Cc1cc(C(=O)Nc2ccc(N3CCOCC3)c(Cl)c2)c(C)o1	?	?	.	6.75µM*	2.82µM*	?
Cc1ccc2nc(SCC(=O)c3ccccc3)nc(=O)n2c1	?	?	.	10.7µM*	?	2.51µM*
SMILES	ELG1 repair inh	ELG1 genotoxic	SMN2 splice up	FLuc modulator	Rab9 promoter act	NPC1 promoter act
Cc1ccc(-c2nnc(CCC(=O)N(C)Cc3nccs3)o2)s1	6.0%	9.8%	.	7.1%	-10.6%	-2.1%
O=C(OCC(=O)N1CCCc2ccccc21)c1cc(S(=O)(=O)N2CCOCC2)ccc1O	6.7%	3.1%	.	.	-0.9%	-5.6%
COCCNC(=O)/C(C#N)=C/c1ccc(-c2ccc(S(=O)(=O)N3CCOCC3)cc2)o1	16.4µM*	-5.9%	-1.6%	0.9%	-3.0%	-2.1%
O=C(CCc1ccccc1)Nc1ccc(NC(=O)c2ccco2)cc1	?	?	8.3%	-18.0%	17.3%	16.7%
N#CC1CC(c2ccccc2)=NN1c1ccccc1[N+](=O)[O-] (stereo unspecified)	?	?	22.4µM*	12µM*	3.55µM*	?
Cc1cccc(N=Nc2c(C)nn(-c3ccccc3)c2N)c1C	?	?	?	13.5µM*	?	24.5%
COc1ccc(OCc2cc(C(=O)NCC3CCCCO3)no2)c(Cl)c1 (stereo unspecified)	?	?	.	?	3.98µM*	?
O=c1c(/C=N\NS(=O)(=O)c2ccccc2)coc2ccc(Cl)cc12	14.6µM*	-17.8%	.	-2.3%	8.0%	11.1%
COc1ccc(CCNC(=O)c2c(C)oc3ncn(CC(C)C)c(=O)c23)c(OC)c1	.	.	.	-2.5%	.	.
COc1ccc(/C=C/c2cc(C(F)(F)F)[nH]c(=O)n2)cc1OC	3.1%	1.1%	.	?	-1.0%	-5.4%
COc1ccc(CC2(CO)CCN(S(=O)(=O)c3c(C)nn(C)c3Cl)CC2)cc1	?	-3.5%	.	-1.3%	-2.7%	-7.5%
O=C(Nc1nc2ccc(Cl)cc2s1)c1ccco1	?	?	3.16µM*	1.69µM*	1.26µM*	0.631µM*
Cc1ccc(S(=O)(=O)N2CCN(C(=O)CC(C)C)CC2)cc1	?	?	.	15.1µM*	1.12µM*	3.98µM*
COc1cc(NC(=S)NC(=O)c2ccccc2F)ccc1NC(=O)c1cccs1	11.4%	10.8%	-10.5%	-12.2%	2.2%	3.4%
O=C(Nc1nc2c(s1)CCCC2)C1COc2ccccc2O1 (stereo unspecified)	?	0.581µM*	0.501µM*	0.757µM*	0.316µM*	0.562µM*
CC1CCCC(NC(=O)c2ccc3c(c2)OCCO3)C1C (stereo unspecified)	?	?	.	13.5µM*	1.58µM*	3.98µM*
COC1=C/C(=C/c2c(O)c(C#N)c3ccccn23)C=CC1=O	?	14.7%	.	15.1µM*	-0.4%	-1.9%
CCC(Oc1ccccc1)C(=O)Nc1ccc(O)c(-c2nc3cc(C)ccc3o2)c1 (stereo unspecified)	.	.	.	15.1µM*	.	.
CCOc1ccc(S(=O)(=O)N2CCCC(C(=O)NCc3cccnc3)C2)cc1Cl (stereo unspecified)	-28.7%	-14.2%	.	1.6%	-3.9%	-3.0%
COc1ccc(NC(=O)CO/N=C(\C)c2cccs2)cc1	12.9%	0.9%	-3.6%	-19.4%	-1.8%	-0.9%
CC(=O)c1ccc(NC(=O)C2CCN(S(=O)(=O)c3ccc4c(c3)CCCN4C(=O)C3CCC3)CC2)cc1	.	.	.	0.4%	.	.
Nc1nncn1C(=O)CCCOc1ccc(Cl)cc1Cl	10.9%	3.1%	-1.6%	9.53µM*	0.9%	-3.2%
CS(=O)(=O)N1CCN(c2ccc(NC(=O)c3ccc(Br)o3)cc2)CC1	?	1.46µM*	7.08µM*	-15.4%	3.16µM*	2.82µM*
